Assays:
Test in all cases: DAPPL (digital affinity profiling via proximity ligation, sequencing); 10 mM Tris-HCl pH 7.5, 50 mM NaCl, 1 mM DTT, 4% glycerol, room temperature, 30 min; GST-TFs on glutathione beads, 16-mer random dsDNA library, 0.1% formaldehyde crosslink after washing; high values mean tight binding
[1] = molecular target: T1, FLI1 (Homo sapiens, UniProt Q01543 1-452); conditions: protein: recombinant; tags: N-terminal GST; dsDNA, one strand shown
T1 sequence: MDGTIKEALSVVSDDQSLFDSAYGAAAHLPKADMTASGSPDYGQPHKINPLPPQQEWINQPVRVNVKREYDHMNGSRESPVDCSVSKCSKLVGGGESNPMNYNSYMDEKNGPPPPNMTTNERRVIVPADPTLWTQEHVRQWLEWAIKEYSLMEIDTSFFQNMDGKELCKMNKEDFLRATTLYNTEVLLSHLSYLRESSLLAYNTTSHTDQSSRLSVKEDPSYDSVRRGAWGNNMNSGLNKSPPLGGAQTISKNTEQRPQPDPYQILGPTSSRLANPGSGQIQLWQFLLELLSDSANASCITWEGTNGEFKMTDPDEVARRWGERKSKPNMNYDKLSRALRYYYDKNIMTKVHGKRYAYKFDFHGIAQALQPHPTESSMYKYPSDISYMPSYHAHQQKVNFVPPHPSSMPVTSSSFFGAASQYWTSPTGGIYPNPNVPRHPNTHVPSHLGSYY
In short: (§1)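 Pools of DNA-barcoded human transcription factors, expressed in yeast as GST fusions on glutathione beads and combined with a tag-only sample, were incubated with 200 nmole of a 16-mer random double-stranded DNA library. Incubation took 30 min at room temperature in Tris/NaCl/DTT/glycerol buffer and was followed by washing, 0.1% formaldehyde crosslinking, proximity ligation (BsaI/T4 ligase, 1 h, 37 °C), PCR amplification and sequencing on an Illumina NextSeq500. Binding signal is the ratio of a hexamer's read frequency for a factor to its frequency for the tag-only sample.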

[2] = molecular target: T2, ELK1 (Homo sapiens, UniProt P19419 1-428); conditions: protein: recombinant; tags: N-terminal GST; dsDNA, one strand shown
T2 sequence: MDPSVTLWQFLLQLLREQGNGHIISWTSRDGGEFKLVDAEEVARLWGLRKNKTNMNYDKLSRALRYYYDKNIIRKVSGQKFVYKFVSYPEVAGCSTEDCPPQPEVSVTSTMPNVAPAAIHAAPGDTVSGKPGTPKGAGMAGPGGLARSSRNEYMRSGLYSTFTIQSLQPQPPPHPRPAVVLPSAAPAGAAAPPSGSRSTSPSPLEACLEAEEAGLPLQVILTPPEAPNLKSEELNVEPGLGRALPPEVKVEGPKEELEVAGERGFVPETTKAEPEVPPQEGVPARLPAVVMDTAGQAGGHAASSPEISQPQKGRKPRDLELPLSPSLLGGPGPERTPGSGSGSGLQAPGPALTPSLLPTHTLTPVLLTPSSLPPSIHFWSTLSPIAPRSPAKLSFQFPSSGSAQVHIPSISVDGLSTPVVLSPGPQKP
In short: as §1

[3] = molecular target: T3, GABPA (Homo sapiens, UniProt Q06546 1-454); conditions: protein: recombinant; tags: N-terminal GST; dsDNA, one strand shown
T3 sequence: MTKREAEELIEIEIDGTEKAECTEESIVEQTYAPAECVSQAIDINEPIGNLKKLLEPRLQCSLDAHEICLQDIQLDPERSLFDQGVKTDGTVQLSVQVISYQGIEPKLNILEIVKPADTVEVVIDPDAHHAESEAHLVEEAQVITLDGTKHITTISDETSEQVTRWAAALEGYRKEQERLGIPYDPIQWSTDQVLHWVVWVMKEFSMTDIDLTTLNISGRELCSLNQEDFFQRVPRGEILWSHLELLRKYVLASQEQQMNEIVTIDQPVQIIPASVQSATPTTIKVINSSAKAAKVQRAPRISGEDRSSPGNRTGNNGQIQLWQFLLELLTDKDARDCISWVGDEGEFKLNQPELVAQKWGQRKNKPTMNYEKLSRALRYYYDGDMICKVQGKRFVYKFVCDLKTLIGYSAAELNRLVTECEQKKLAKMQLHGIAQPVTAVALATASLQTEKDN
In short: as §1

[4] = molecular target: T4, ERG (Homo sapiens, UniProt P11308 1-479); conditions: protein: recombinant; tags: N-terminal GST; dsDNA, one strand shown
T4 sequence: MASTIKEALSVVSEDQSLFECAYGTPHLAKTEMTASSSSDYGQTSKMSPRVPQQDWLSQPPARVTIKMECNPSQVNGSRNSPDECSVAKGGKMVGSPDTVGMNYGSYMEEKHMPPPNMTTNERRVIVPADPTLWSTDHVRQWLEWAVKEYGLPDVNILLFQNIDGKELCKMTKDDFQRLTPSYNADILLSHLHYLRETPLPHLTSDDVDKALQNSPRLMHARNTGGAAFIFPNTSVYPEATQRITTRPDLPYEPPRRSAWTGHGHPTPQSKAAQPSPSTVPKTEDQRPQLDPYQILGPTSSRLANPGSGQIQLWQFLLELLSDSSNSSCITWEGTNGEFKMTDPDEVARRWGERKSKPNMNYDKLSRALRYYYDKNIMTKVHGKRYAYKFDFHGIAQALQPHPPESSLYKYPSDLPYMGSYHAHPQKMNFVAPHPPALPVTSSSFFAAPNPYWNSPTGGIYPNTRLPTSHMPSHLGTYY
In short: as §1

[5] = molecular target: ELF1 (Homo sapiens, UniProt P32519 1-619); conditions: protein: recombinant; tags: N-terminal GST; dsDNA, one strand shown
ELF1, sequence (P32519 whole entry): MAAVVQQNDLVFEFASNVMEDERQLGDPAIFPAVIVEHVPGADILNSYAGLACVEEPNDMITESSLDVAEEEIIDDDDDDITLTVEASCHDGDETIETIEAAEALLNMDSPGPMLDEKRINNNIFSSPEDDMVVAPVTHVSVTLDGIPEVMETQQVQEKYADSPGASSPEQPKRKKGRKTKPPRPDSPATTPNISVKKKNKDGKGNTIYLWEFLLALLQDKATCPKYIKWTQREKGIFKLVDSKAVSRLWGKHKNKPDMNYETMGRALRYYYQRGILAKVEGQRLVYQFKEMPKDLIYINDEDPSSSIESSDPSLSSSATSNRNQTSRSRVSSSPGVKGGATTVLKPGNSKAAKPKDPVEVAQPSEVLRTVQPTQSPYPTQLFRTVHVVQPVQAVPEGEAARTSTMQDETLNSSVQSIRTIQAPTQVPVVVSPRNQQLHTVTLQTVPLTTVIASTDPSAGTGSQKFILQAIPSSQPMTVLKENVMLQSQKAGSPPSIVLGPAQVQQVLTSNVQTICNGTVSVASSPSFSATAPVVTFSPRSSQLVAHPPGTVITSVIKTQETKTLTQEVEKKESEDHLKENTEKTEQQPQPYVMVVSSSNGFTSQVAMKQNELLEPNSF
In short: as §1

[6] = molecular target: T5, EHF (Homo sapiens, UniProt Q9NZC4 1-300); conditions: protein: recombinant; tags: N-terminal GST; dsDNA, one strand shown
T5 sequence: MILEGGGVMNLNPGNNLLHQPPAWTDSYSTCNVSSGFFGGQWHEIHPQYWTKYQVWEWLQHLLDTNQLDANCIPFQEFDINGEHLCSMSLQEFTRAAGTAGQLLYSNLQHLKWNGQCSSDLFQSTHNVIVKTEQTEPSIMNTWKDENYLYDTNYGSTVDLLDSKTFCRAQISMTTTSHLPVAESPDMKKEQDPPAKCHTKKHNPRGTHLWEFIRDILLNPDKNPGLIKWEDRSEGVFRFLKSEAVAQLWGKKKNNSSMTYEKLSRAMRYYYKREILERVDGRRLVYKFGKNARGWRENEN
In short: as §1

[7] = molecular target: SPI1 (Homo sapiens, UniProt P17947 1-270); conditions: protein: recombinant; tags: N-terminal GST; dsDNA, one strand shown
In short: as §1

[8] = molecular target: SPIB (Homo sapiens, UniProt Q01892 1-262); conditions: protein: recombinant; tags: N-terminal GST; dsDNA, one strand shown
SPIB, sequence (Q01892 whole entry): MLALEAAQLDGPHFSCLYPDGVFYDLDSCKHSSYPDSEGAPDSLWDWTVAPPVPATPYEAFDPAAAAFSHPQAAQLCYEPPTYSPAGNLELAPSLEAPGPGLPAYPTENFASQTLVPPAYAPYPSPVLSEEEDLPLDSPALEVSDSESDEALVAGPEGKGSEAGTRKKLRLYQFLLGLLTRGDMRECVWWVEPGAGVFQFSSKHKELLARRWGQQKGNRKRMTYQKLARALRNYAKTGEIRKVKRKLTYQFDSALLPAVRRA
In short: as §1

[9] = molecular target: T6, ELK3 (Homo sapiens, UniProt P41970 1-407); conditions: protein: recombinant; tags: N-terminal GST; dsDNA, one strand shown
T6 sequence: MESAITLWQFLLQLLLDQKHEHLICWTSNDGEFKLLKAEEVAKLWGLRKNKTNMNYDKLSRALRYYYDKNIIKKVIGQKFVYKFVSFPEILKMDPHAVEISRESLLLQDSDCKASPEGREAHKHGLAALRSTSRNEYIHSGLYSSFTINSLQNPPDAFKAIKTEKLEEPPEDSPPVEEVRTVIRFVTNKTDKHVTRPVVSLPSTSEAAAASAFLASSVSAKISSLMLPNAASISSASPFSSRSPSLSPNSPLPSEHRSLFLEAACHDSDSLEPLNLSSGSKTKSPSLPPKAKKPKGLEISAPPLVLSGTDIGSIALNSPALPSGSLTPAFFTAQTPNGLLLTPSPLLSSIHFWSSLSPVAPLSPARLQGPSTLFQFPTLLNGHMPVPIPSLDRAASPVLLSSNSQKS
In short: as §1

[10] = molecular target: T7, FEV (Homo sapiens, UniProt Q99581 1-238); conditions: protein: recombinant; tags: N-terminal GST; dsDNA, one strand shown
T7 sequence: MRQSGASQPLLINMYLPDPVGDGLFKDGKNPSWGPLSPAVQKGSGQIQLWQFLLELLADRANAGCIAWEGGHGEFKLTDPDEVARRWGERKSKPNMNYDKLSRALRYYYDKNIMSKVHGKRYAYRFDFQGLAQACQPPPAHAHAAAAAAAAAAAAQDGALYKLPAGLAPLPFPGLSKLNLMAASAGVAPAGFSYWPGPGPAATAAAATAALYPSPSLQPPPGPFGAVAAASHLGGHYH
In short: as §1

[11] = molecular target: ETV5 (Homo sapiens, UniProt P41161 1-510); conditions: protein: recombinant; tags: N-terminal GST; dsDNA, one strand shown
ETV5, sequence (P41161 whole entry): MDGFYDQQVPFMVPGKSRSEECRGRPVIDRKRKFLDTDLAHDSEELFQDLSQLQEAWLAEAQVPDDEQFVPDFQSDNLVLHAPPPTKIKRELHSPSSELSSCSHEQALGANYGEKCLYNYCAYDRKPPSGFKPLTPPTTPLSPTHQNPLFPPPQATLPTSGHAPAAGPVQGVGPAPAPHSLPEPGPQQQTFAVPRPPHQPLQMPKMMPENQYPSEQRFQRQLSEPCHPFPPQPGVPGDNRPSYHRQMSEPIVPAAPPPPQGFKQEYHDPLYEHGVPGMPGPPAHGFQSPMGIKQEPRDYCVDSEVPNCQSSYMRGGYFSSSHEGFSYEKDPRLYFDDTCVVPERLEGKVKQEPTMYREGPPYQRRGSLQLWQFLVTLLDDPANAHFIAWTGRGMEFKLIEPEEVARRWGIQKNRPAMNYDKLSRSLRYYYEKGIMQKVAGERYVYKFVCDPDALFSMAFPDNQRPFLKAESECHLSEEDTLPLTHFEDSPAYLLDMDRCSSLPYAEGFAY
In short: as §1

[12] = molecular target: HSF1 (Homo sapiens, UniProt Q00613 1-529); conditions: protein: recombinant; tags: N-terminal GST; chain copies: 3; dsDNA, one strand shown
HSF1, sequence (Q00613 whole entry): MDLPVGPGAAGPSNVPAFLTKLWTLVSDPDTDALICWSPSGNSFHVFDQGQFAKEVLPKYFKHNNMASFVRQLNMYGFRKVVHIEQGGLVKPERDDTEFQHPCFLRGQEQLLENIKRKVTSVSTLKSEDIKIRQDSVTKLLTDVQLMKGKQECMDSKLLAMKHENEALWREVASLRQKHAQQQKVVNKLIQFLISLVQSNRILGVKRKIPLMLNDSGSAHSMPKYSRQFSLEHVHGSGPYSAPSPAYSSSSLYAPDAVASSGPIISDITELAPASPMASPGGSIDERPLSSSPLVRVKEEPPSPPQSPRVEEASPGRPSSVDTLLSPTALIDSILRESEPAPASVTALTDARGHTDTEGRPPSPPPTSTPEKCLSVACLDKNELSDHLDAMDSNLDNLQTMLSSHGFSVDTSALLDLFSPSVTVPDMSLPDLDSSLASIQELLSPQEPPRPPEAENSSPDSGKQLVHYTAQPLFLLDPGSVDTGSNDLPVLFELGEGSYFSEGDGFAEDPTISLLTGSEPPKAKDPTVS
In short: as §1

[13] = molecular target: T8, SPIC (Homo sapiens, UniProt Q8N5J4 1-248); conditions: protein: recombinant; tags: N-terminal GST; dsDNA, one strand shown
T8 sequence: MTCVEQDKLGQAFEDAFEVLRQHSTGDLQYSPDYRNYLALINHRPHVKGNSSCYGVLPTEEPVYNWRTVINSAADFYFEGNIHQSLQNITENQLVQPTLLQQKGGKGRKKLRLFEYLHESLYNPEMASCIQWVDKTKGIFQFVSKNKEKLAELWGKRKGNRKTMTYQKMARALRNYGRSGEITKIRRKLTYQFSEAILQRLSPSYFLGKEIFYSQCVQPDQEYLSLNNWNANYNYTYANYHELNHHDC
In short: as §1

[14] = molecular target: ELF4 (Homo sapiens, UniProt Q99607 1-663); conditions: protein: recombinant; tags: N-terminal GST; dsDNA, one strand shown
ELF4, sequence (Q99607 whole entry): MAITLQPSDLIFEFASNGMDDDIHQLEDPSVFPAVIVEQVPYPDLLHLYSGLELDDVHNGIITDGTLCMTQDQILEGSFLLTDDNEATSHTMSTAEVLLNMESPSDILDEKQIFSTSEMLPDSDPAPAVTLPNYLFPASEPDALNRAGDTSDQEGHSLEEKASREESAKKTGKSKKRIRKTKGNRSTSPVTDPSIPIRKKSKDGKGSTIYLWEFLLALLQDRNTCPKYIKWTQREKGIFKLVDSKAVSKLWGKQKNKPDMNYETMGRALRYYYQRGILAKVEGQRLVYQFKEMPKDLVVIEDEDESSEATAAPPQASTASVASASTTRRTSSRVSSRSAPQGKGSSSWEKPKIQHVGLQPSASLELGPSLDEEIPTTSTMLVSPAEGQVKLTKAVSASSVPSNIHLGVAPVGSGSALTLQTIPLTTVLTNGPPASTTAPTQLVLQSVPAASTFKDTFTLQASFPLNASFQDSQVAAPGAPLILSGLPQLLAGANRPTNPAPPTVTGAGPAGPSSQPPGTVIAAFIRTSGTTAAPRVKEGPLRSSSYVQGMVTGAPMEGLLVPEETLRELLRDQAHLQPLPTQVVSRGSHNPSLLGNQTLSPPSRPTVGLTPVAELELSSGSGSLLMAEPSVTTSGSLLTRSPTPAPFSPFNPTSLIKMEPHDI
In short: as §1

[15] = molecular target: T9, ELK4 (Homo sapiens, UniProt P28324-2 1-405); conditions: protein: recombinant; tags: N-terminal GST; dsDNA, one strand shown
T9 sequence: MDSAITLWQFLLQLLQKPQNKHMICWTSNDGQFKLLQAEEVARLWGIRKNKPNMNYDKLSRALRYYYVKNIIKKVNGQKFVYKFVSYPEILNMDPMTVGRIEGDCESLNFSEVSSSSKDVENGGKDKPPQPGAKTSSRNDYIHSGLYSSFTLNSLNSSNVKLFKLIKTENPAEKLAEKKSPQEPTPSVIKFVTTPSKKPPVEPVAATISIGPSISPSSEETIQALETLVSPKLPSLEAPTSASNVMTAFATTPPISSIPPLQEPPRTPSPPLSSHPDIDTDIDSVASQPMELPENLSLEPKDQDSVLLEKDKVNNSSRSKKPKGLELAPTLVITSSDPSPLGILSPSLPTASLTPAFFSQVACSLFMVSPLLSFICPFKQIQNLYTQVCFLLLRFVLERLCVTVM
In short: as §1

[16] = molecular target: T10, ETV2 (Homo sapiens, UniProt O00321 1-342); conditions: protein: recombinant; tags: N-terminal GST; dsDNA, one strand shown
T10 sequence: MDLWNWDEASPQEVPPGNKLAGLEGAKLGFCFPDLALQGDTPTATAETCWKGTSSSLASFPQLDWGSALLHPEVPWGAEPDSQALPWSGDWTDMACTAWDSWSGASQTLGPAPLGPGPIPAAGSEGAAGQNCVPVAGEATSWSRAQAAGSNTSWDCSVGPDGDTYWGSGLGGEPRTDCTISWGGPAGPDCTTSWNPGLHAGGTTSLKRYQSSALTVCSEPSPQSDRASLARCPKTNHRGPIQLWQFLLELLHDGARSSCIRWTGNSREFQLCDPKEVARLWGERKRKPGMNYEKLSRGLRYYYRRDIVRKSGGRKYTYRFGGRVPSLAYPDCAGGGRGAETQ
In short: as §1

[17] = molecular target: T11, ELF3 (Homo sapiens, UniProt P78545 1-371); conditions: protein: recombinant; tags: N-terminal GST; dsDNA, one strand shown
T11 sequence: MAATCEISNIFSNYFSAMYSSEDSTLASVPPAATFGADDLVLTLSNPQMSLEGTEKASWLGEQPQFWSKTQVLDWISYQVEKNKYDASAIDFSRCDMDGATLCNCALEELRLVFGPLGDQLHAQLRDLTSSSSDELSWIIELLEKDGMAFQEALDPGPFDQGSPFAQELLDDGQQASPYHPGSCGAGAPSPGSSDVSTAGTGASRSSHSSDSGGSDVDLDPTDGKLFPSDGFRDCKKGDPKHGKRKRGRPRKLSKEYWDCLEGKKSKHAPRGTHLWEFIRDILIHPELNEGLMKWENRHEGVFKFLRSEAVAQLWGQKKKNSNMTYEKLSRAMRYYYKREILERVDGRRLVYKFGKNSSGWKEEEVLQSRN
In short: as §1

[18] = molecular target: CRX (Homo sapiens, UniProt O43186 1-299); conditions: protein: recombinant; tags: N-terminal GST; dsDNA, one strand shown
CRX, sequence (O43186 whole entry): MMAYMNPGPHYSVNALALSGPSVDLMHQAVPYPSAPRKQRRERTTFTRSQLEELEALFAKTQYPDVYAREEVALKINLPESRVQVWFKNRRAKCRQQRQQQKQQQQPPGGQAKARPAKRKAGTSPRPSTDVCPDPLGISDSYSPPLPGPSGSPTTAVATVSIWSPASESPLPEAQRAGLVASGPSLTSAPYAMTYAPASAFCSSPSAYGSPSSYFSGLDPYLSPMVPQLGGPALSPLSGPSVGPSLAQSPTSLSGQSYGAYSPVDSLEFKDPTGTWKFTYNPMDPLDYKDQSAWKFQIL
In short: as §1

[19] = molecular target: ETV1 (Homo sapiens, UniProt P50549 1-477); conditions: protein: recombinant; tags: N-terminal GST; dsDNA, one strand shown
ETV1, sequence (P50549 whole entry): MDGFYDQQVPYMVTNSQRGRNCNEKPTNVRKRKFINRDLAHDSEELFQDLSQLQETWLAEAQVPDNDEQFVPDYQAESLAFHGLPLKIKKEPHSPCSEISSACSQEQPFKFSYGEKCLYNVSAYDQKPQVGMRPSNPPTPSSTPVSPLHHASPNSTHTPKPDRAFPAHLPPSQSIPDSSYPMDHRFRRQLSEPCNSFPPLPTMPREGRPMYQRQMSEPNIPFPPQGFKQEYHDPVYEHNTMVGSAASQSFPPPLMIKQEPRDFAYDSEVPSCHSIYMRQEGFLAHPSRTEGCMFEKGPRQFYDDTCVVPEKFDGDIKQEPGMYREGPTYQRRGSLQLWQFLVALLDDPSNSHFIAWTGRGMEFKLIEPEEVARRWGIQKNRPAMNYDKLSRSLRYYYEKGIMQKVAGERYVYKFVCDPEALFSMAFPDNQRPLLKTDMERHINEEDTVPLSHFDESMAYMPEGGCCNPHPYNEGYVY
In short: as §1

ATGATG
binding signal [1]: 1.39 fold enrichment (6-mer frequency, TF over GST control) | binding signal [2]: 1.35 fold enrichment (6-mer frequency, TF over GST control) | binding signal [3]: 1.33 fold enrichment (6-mer frequency, TF over GST control) | binding signal [4]: 1.18 fold enrichment (6-mer frequency, TF over GST control) | binding signal [5]: 1.36 fold enrichment (6-mer frequency, TF over GST control) | binding signal [6]: 1.4 fold enrichment (6-mer frequency, TF over GST control) | binding signal [7]: 1.24 fold enrichment (6-mer frequency, TF over GST control) | binding signal [8]: 1.35 fold enrichment (6-mer frequency, TF over GST control) | binding signal [9]: 1.53 fold enrichment (6-mer frequency, TF over GST control) | binding signal [10]: 1.27 fold enrichment (6-mer frequency, TF over GST control) | binding signal [11]: 1.33 fold enrichment (6-mer frequency, TF over GST control) | binding signal [12]: 1.24 fold enrichment (6-mer frequency, TF over GST control) | binding signal [13]: 1.35 fold enrichment (6-mer frequency, TF over GST control) | binding signal [14]: 1.37 fold enrichment (6-mer frequency, TF over GST control) | binding signal [15]: 1.38 fold enrichment (6-mer frequency, TF over GST control) | binding signal [16]: 1.47 fold enrichment (6-mer frequency, TF over GST control) | binding signal [17]: 1.38 fold enrichment (6-mer frequency, TF over GST control) | binding signal [18]: 1.21 fold enrichment (6-mer frequency, TF over GST control) | binding signal [19]: 1.24 fold enrichment (6-mer frequency, TF over GST control)

Source: PMC7862700, “An all-to-all approach to the identification of sequence-specific readers for epigenetic DNA modifications on cytosine”
